# Measured values as given in the supplement of paper PMC3334620.
# The full ranking holds about 33,000 sequences; the median of “E-score (-0.5 to 0.5)” is about -0.011, and the highest 2% start at about 0.28. This is one part of a sample in which the highest values are shown more often than they occur.
# Biological target: T1, Gcr1 (UniProt P07261)
# T1 sequence: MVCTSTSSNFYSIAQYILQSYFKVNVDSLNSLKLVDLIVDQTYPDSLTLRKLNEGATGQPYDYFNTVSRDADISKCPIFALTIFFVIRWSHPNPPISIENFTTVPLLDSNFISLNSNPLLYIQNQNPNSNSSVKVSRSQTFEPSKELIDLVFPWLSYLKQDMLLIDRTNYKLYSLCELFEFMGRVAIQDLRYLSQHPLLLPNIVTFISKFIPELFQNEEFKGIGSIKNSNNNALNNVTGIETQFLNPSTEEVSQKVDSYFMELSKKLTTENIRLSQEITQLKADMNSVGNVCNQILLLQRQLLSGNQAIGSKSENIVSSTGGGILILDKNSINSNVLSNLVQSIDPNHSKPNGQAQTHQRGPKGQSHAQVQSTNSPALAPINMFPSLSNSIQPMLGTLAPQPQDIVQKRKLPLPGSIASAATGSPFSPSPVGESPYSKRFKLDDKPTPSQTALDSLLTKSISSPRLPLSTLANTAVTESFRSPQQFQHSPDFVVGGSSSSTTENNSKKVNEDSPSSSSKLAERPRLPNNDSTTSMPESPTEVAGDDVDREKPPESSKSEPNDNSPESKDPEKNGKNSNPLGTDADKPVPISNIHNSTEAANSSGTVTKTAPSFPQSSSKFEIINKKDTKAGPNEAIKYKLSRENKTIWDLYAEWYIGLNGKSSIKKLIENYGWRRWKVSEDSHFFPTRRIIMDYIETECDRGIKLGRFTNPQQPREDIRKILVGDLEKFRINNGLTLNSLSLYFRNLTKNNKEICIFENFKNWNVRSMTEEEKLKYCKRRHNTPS
# Test: PBM E-score (8-mer binding enrichment) (E-score (-0.5 to 0.5)); higher = stronger / more preferred TF binding
# Conditions: protein concentration: 100 nM; construct: GST-full length
# Description: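 Universal 'all 10-mer' protein binding microarrays (Agilent AMADID 015681) probed with GST-tagged S. cerevisiae TFs (full-length or DBD) made by in vitro transcription/translation (PURExpress), about 100-200 nM. Bound TF was detected with fluorescent anti-GST. Each ungapped 8-mer (which stands for itself and its reverse complement) is scored by the PBM enrichment score (E-score), a modified Wilcoxon-Mann-Whitney statistic from -0.5 to +0.5, computed with the Universal PBM Analysis Suite. Scale: above 0.35 generally sequence-specific binding.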
row,Sequence,PBM E-score
1,AGCTCGCG,-0.0019
2,CTTTCTAC,0.0892
3,CTAGCACA,-0.181
4,ATCGTGGA,0.148
5,GCGCCCTA,0.319
6,GTTCCAAA,0.302
7,TTGAAAAA,0.0707
8,CCAGCTTC,0.333
9,ATGACCCG,-0.321
10,GACGCCGC,0.37
11,GGGGCACC,0.351
12,ACTGCTAT,-0.225
13,CGGAAGCA,0.0914
14,CCACAAAG,0.16
15,GGAACCAA,0.31
16,CGCTTCAG,0.0898
17,CAGCTGGG,-0.0114
18,CGGGATAC,0.304
19,GGATTGAC,-0.0943
20,ATTACTGG,0.362
21,CCGCTTCC,0.346
22,AAATCTTA,0.111

row,Sequence,PBM E-score
1,GGTTCCAC,0.305
2,ACCACTAC,0.129
3,ATCCTTAC,0.0414
4,ACTTGCAC,-0.126
5,AAAGCCGC,0.0398
6,AATCTTGA,0.1
7,AGGAAGTG,0.213
8,CCACTAGA,0.235
9,CCCGATGC,-0.124
10,CCGCTTCA,-0.0817
11,CTAGTGGA,0.298
12,GCTGACTA,-0.0111
13,AGGACGCA,0.0414
14,AGTCCAAA,-0.0142
15,AACCAGAC,-0.0315
16,GATGCCAC,0.342
17,CATTGGAA,0.106
18,AGGGAATA,0.0244
19,AATAAGAA,0.328
20,ACAAGCAT,0.15
21,ACGACGCC,0.217
22,ATACAGGA,0.308

row,Sequence,PBM E-score
1,TGATATCA,0.0841
2,AAGGTGTC,0.0915
3,ATGGATTC,0.272
4,ACCCTGCG,-0.0486
5,CGCCTGTC,-0.105
6,GAGGACGA,-0.0483
7,GAAGAAGC,0.318
8,GCACCAAC,0.197
9,GCGGCGAC,0.148
10,CGCGAACA,-0.00841
11,GGAACCAC,0.284
12,CCGGGGAA,0.0357
13,AGCTTCTC,0.25
14,ACAGGAAT,0.307
15,CTAAGGCC,0.046
16,TAGCCCCA,0.139
17,ATAGACGA,0.248
18,CCTGGAAC,-0.0042
19,GCCTTCTA,0.131
20,CTTCAGCA,-0.0569
21,AGACATTA,-0.0316
22,AAAAGGAT,-0.00496

row,Sequence,PBM E-score
1,AAGAAGCC,0.401
2,AAATTGGT,0.226
3,ACGAAGAT,0.00119
4,CCATAGGC,-0.00913
5,CCGGCAGA,0.0729
6,GCCCGGCA,-0.0489
7,AAGTGAAC,-0.0708
8,AGAGCAGC,0.0483
9,ACGGCATC,0.2
10,CAGCAACG,0.0545
11,ACTCTCTC,-0.288
12,ACCGGATA,0.00906
13,AGGCAGCC,0.382
14,ACCTCCTC,-0.194
15,CGACTCGA,-0.0795
16,GCGTTCAC,0.00885
17,CTTTGAGC,-0.149
18,CGCAACCA,0.147
19,AGGAAGAG,-0.0854
20,CGCATCGC,-0.0699
